Among all 5,500 compounds or so, about 2,000 (36%) were called active. Inconclusive results (about 18%) are left out. Rule as the data show it: active = normalized growth mostly below about 0.91 (no sharp cut-off); inconclusive = no clear call, values can overlap the other calls; inactive = mostly above about 0.92. This is one part of the list.
Assay: chemical genetic growth profiling, strain panel (AID 1159580);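 also: tested at 20 µM; growth read once vehicle control cultures reached saturation at 30 °C; 1 = growth at the plate median or of vehicle wells; lower values mean less growth of the strain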
Conditions: S. cerevisiae deletion strains, growth OD

Measured: normalized growth

O=C(O)CN(CC(=O)O)Cc1cc2c(-c3ccccc3C(=O)O)c3cc(CN(CC(=O)O)CC(=O)O)c(=O)cc-3oc2cc1O
inactive: locus YAL013W, strain DEP1, stronger effect = lower value 1 | locus YAL021C, strain ccr4, stronger effect = lower value 0.934 | locus YAL030W, strain snc1, stronger effect = lower value 0.962 | locus YBL061C, strain skt5, stronger effect = lower value 0.965 | locus YBR009C, strain hhf1, stronger effect = lower value 0.931 | locus YBR021W, strain FUR4, stronger effect = lower value 0.981 | locus YBR023C, strain chs3, stronger effect = lower value 0.981 | locus YBR171W, strain sec66, stronger effect = lower value 0.965 | locus YBR229C, strain ROT2, stronger effect = lower value 1.01 | locus YBR231C, strain swc5, stronger effect = lower value 0.943 | locus YBR279W, strain paf1, stronger effect = lower value 0.967 | locus YCL011C, strain gbp2, stronger effect = lower value 0.962 | locus YCL016C, strain dcc1, stronger effect = lower value 0.976 | locus YCL029C, strain bik1, stronger effect = lower value 1.02 | locus YCL061C, strain MRC1, stronger effect = lower value 0.937 | locus YCL069W, strain vba3, stronger effect = lower value 0.975 | locus YCR088W, strain abp1, stronger effect = lower value 0.995 | locus YDL005C, strain med2, stronger effect = lower value 0.982 | locus YDL035C, strain GPR1, stronger effect = lower value 0.997 | locus YDL040C, strain nat1, stronger effect = lower value 0.964 | locus YDL074C, strain BRE1, stronger effect = lower value 0.991 | locus YDL101C, strain DUN1, stronger effect = lower value 1.01 | locus YDL134C, strain PPH21, stronger effect = lower value 1.01 | locus YDL185W, strain tfp1, stronger effect = lower value 0.986 | locus YDL192W, strain arf1, stronger effect = lower value 1.02 | locus YDR001C, strain nth1, stronger effect = lower value 0.965 | locus YDR069C, strain doa4, stronger effect = lower value 0.951 | locus YDR101C, strain arx1, stronger effect = lower value 1.01 | locus YDR150W, strain NUM1, stronger effect = lower value 1.02 | locus YDR159W, strain sac3, stronger effect = lower value 0.96 | locus YDR162C, strain NBP2, stronger effect = lower value 0.984 | locus YDR195W, strain ref2 1.04 | locus YDR297W, strain sur2, stronger effect = lower value 0.951 | locus YDR318W, strain mcm21, stronger effect = lower value 1.02 | locus YDR334W, strain swr1, stronger effect = lower value 0.955 | locus YDR335W, strain msn5, stronger effect = lower value 0.932 | locus YDR388W, stronger effect = lower value 1.02 | locus YDR392W, strain spt3, stronger effect = lower value 0.914 | locus YDR502C, strain sam2, stronger effect = lower value 1.02 | locus YEL003W, strain gim4, stronger effect = lower value 0.948 | locus YEL037C, strain rad23, stronger effect = lower value 0.971 | locus YEL061C, strain CIN8 (second series), stronger effect = lower value 0.963 | locus YEL061C, strain CIN8, stronger effect = lower value 1 | locus YER016W, strain bim1, stronger effect = lower value 0.986 | locus YER110C, stronger effect = lower value 1.03 | locus YER111C, strain swi4, stronger effect = lower value 0.934 | locus YER155C, strain BEM2 (second series), stronger effect = lower value 1 | locus YER155C, strain BEM2, stronger effect = lower value 1 | locus YER167W, strain BCK2, stronger effect = lower value 1.02 | locus YFR010W, strain ubp6, stronger effect = lower value 0.992 | locus YGL078C, strain dbp3, stronger effect = lower value 1.02 | locus YGL086W, strain mad1, stronger effect = lower value 1.01 | locus YGL167C, strain pmr1, stronger effect = lower value 0.967 | locus YGL173C, strain kem1, stronger effect = lower value 0.939 | locus YGL227W, strain vid30, stronger effect = lower value 0.977 | locus YGL240W, strain doc1, stronger effect = lower value 0.977 | locus YGL248W, strain PDE1, stronger effect = lower value 1.01 | locus YGL253W, strain hxk2, stronger effect = lower value 0.934 | locus YGR078C, strain PAC10, stronger effect = lower value 0.997 | locus YGR135W, strain pre9, stronger effect = lower value 1 | locus YGR229C, strain SMI1, stronger effect = lower value 0.976 | locus YGR252W, strain gcn5, stronger effect = lower value 1.05 | locus YHR013C, strain ard1, stronger effect = lower value 0.963 | locus YHR030C, strain SLT2, stronger effect = lower value 1 | locus YHR079C, strain IRE1 (second series), stronger effect = lower value 1.02 | locus YHR094C, strain hxt1, stronger effect = lower value 1.01 | locus YHR129C, strain ARP1, stronger effect = lower value 0.997 | locus YHR142W, strain chs7, stronger effect = lower value 0.945 | locus YHR200W, strain rpn10, stronger effect = lower value 1.02 | locus YIL066C, strain RNR3, stronger effect = lower value 0.992 | locus YIL073C, strain SPO22, stronger effect = lower value 1.08 | locus YIL125W, strain kgd1, stronger effect = lower value 1.01 | locus YIR030C, strain dcg1, stronger effect = lower value 1.02 | locus YJL092W, strain hpr5, stronger effect = lower value 0.977 | locus YJL095W, strain BCK1 (second series), stronger effect = lower value 0.961 | locus YJL095W, strain BCK1, stronger effect = lower value 0.976 | locus YJL115W, strain asf1, stronger effect = lower value 0.947 | locus YJL129C, strain trk1, stronger effect = lower value 0.911 | locus YJL134W, strain LCB3, stronger effect = lower value 1.01 | locus YJL154C, strain vps35, stronger effect = lower value 0.984 | locus YJL164C, strain tpk1, stronger effect = lower value 0.929 | locus YJL166W, strain qcr8, stronger effect = lower value 0.969 | locus YJL168C, strain set2, stronger effect = lower value 1.01 | locus YJL187C, strain SWE1 (second series), stronger effect = lower value 0.992 | locus YJL187C, strain SWE1, stronger effect = lower value 0.963
active: locus YAL026C, strain drs2, stronger effect = lower value 0.904 | locus YDR137W, strain rgp1, stronger effect = lower value 0.829 | locus YER015W, strain faa2, stronger effect = lower value 0.897 | locus YHR027C, strain rpn1, stronger effect = lower value 0.874

Reference: PubChem BioAssay AID1159580 (chemical genetic matrix, 2015)
